TDP1 cell noCPT: qHTS for Inhibitors of human tyrosyl-DNA phosphodiesterase 1 (TDP1): qHTS in cells in absence of CPT; DT40 Tdp1-/- hTDP1 cells, no CPT, ATP luminescence, 48 h; Potency, µM (top dose mostly 46.2 µM), for the others: at the highest dose activity change, negative = growth inhibition, hits mostly inhibitors; 420,000 tested, 15% active; AID 686978, 2013; also: nearly all actives have a fitted effect of over 55% in size
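Camptothecin absent (DMSO only). Human TDP1-complemented DT40 knockout cells, 400 cells/well, 37 °C for minimum 48 hr; ATP measured via CellTiter-Glo, 30 min dark incubation, luminescence.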
KB-3-1 tox: kills parental KB-3-1 adenocarcinoma cells; Potency, µM (highest dose often 46.1 µM), most hits filed as cytotoxic; 400,000 tested, 1.4% active; KB-3-1 viability, CellTiter-Glo ATP luminescence, 72 h; AID 1347075; also: nearly all actives have a fitted effect of over 60% in size
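KB-3-1 cells, DMEM (no phenol red) + 10% FBS; compound by pin transfer, 72 h, 37 °C. Readout: CellTiter-Glo luminescence after 10 min. Data normalized, curve-fitted.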
HT1080NT lethal: kills 2HG-producing HT-1080-NT fibrosarcoma cells. HT-1080-NT fibrosarcoma viability, CellTiter-Glo ATP luminescence, 48 h. Potency, µM (highest dose often 46.1 µM), without a hit: at the highest dose activity, negative = less viability, usual class: cytotoxic. 360,000 tested, 1.6% active;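 also: NT is the 2HG producing partner of a matched IDH1 knockdown line; 0% = DMSO-treated cells and -100% = media-only wells without cells; nearly all actives have a fitted effect of over 55% in size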
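Luminescent CellTiter-Glo readout after 48 hours of compound exposure at 37 degrees C defined viability of HT-1080-NT cells. Activity was normalized to DMSO wells and cell-free media wells; concentration-response curves were fitted and assigned curve classes.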
HT1080 IDH1KD tx: HT-1080 IDH1 knockdown cell toxicity (counter line) | Potency, µM (series often up to 46.1 µM), for inactives: at the top dose activity, negative = toxicity, actives largely listed as cytotoxic | HT-1080 IDH1 knockdown viability, ATP luminescence, 48 h | 360,000 tested, 2% active;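 also: 0% = DMSO wells and -100% = cell-free medium wells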
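HT-1080-IDH1KD cells (IDH1 knocked down), 750/well in RPMI with 5% FBS, treated with compound 48 h at 37 degrees C. Viability by CellTiter-Glo luminescence, normalised to DMSO and no-cell wells; concentration-response curves classed.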
TDP1 cell CPT: DT40-hTDP1 cell growth loss with CPT | chicken DT40 Tdp1-/-;hTDP1 cells + 20 nM CPT, ATP luminescence, 48 h | Potency, µM (top dose mostly 46.2 µM), without a hit: top-dose activity change, negative = growth inhibition, usual class: inhibitors | 420,000 tested, 12% active | AID 686979; also: nearly all actives have a fitted effect of over 55% in size
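Cell growth measured by CellTiter-Glo luminescence after a minimum 48 h, 37 C compound exposure with 20 nM CPT in Tdp1-knockout DT40 cells stably expressing hTDP1, seeded 400/well; qHTS titration format.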
KB-V1 cytotox: kills drug-selected multidrug resistant KB-V1 cells; KB-V1 MDR cells viability, CellTiter-Glo, 72 h; Potency, µM (titrated, usually from 46.1 µM), hits mostly cytotoxic; 400,000 tested, 3.4% active; also: nearly all actives have a fitted effect of over 60% in size
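Cytotoxicity via CellTiter-Glo luminescence after 72 h compound exposure at 37 degrees C. Cells: drug-selected KB-V1 line, DMEM phenol-red free plus 10% FBS. Compounds tested at multiple concentrations; normalized data fitted to concentration-effect curves.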
Starred values were filed as active, the others as inactive. In the library only some 19% were active in any assay of this set; here they are far more common. Calls follow the shape of the dose curve; as a rule, active = well fitted curve in the direction sought with a large enough effect; inconclusive = small, poorly fitted or top-dose-only effect, or another doubt; inactive = no such curve, though single readings can be large; an effect the other way counts as inactive or inconclusive. Unless noted, % is scaled to controls: 0 for no effect and ±100 for the full control effect; potency is read from the fitted curve at half-maximal effect.

CCOc1c(Br)ccc2c1sc1nc[nH]c(=O)c12 was read as TDP1 cell noCPT inconclusive, KB-3-1 tox inconclusive, HT1080NT lethal -2%, HT1080 IDH1KD tx 1%, TDP1 cell CPT inconclusive and KB-V1 cytotox 21µM*.
For CCn1c(=N)c(C(=O)NCC2CCCO2)cc2c(=O)n3cc(C)ccc3nc21 (stereo not drawn) the results were TDP1 cell noCPT -1%, KB-3-1 tox inactive, TDP1 cell CPT -2% and KB-V1 cytotox inactive.
Screening CCn1c(SCC(=O)Nc2nc3ccc(C)cc3s2)nc2c(c1=O)SC(C)C2 (stereo not drawn) returned TDP1 cell noCPT 10µM*, KB-3-1 tox inactive, HT1080NT lethal -22%, HT1080 IDH1KD tx -25%, TDP1 cell CPT 16µM* and KB-V1 cytotox inactive.
`O=C(N/N=C/c1cccc(F)c1)c1cc(-c2ccco2)nc2ccccc12` gave TDP1 cell noCPT 10µM*, KB-3-1 tox inconclusive, HT1080NT lethal inconclusive, HT1080 IDH1KD tx 16µM*, TDP1 cell CPT 15µM* and KB-V1 cytotox inconclusive.
`COc1ccc(C(CNC(=O)c2ccc(S(=O)(=O)N(C)C)cc2)N2CCCC2)cc1` (stereo not drawn) gave TDP1 cell noCPT -21%, KB-3-1 tox inactive, HT1080NT lethal 18%, HT1080 IDH1KD tx 17%, TDP1 cell CPT -21% and KB-V1 cytotox inactive.
O=C(c1ccco1)c1nnn(Cc2ccccc2)c1-c1ccccc1 was read as TDP1 cell noCPT 21µM*, KB-3-1 tox inactive, HT1080NT lethal -19%, HT1080 IDH1KD tx inconclusive, TDP1 cell CPT inconclusive and KB-V1 cytotox 23µM*.
`O=[N+]([O-])c1cc(S(=O)(=O)NC2=NCCCCC2)ccc1NCC1CCCCC1` gave TDP1 cell noCPT inconclusive, KB-3-1 tox inconclusive, HT1080NT lethal inconclusive, HT1080 IDH1KD tx -12%, TDP1 cell CPT 16µM* and KB-V1 cytotox inactive.
Cc1[nH]c2nc3ccccc3n2c(=O)c1CCC(C)C was read as TDP1 cell noCPT 5%, KB-3-1 tox inactive, HT1080NT lethal 3%, HT1080 IDH1KD tx 2%, TDP1 cell CPT 7% and KB-V1 cytotox inactive.
CC1=C(C(N)=O)C(c2ccc(C(C)C)cc2)n2nc(SCc3ccccc3)nc2N1 (stereo not drawn) was read as TDP1 cell noCPT -6%, KB-3-1 tox inactive, TDP1 cell CPT -1% and KB-V1 cytotox inconclusive.
Screening CCC(=O)N1CCN(CCN=CC2=C(O)CC(C)(C)CC2=O)CC1 returned TDP1 cell noCPT 8%, KB-3-1 tox inactive, HT1080NT lethal 12%, HT1080 IDH1KD tx 3%, TDP1 cell CPT 5% and KB-V1 cytotox inactive.
For COc1ccccc1OCC(=O)NCC1(N(C)C)CCCCC1 the results were TDP1 cell noCPT -6%, KB-3-1 tox inactive, TDP1 cell CPT -4% and KB-V1 cytotox inactive.
`CCOc1cc(N2CCOCC2)c(OCC)cc1NC(=O)CSc1ncn[nH]1` gave TDP1 cell noCPT 3%, KB-3-1 tox inactive, HT1080NT lethal 22%, HT1080 IDH1KD tx 23%, TDP1 cell CPT -1% and KB-V1 cytotox inactive.
`O=C(Cc1cccc(NC(=O)C2CCCN(C(=O)CCc3ccccc3)C2)c1)Nc1ccc(C(=O)N2CCCCC2)cc1` (stereo not drawn) gave TDP1 cell noCPT 23µM*, KB-3-1 tox inconclusive, HT1080NT lethal -5%, HT1080 IDH1KD tx -2%, TDP1 cell CPT 29µM* and KB-V1 cytotox inactive.
CCSc1nnc2c(n1)OC(c1cc(OC)c(OC)c(OC)c1)Nc1ccccc1-2 (stereo not drawn) was read as TDP1 cell noCPT -14%, KB-3-1 tox inactive, TDP1 cell CPT -1% and KB-V1 cytotox inactive.
Screening Cc1cc(Br)ccc1NC(=O)CNC(=O)c1cnn(C)c1 returned TDP1 cell noCPT -15%, KB-3-1 tox inactive, HT1080NT lethal 9%, HT1080 IDH1KD tx -6%, TDP1 cell CPT -14% and KB-V1 cytotox inactive.
For COc1cccc(N2CC(O)Cn3c2nc2c3c(=O)[nH]c(=O)n2C)c1 (stereo not drawn) the results were TDP1 cell noCPT -2%, KB-3-1 tox inactive, HT1080NT lethal -6%, HT1080 IDH1KD tx -4%, TDP1 cell CPT -18% and KB-V1 cytotox inactive.
Screening COc1ccc(/C=C/C(=O)NC(=S)NNC(=O)c2cccnc2)cc1OC returned TDP1 cell noCPT -26%, KB-3-1 tox inactive, HT1080NT lethal -1%, HT1080 IDH1KD tx -9%, TDP1 cell CPT -10% and KB-V1 cytotox inactive.
Clc1cccc(-c2noc3ncnc(NC4CCCCC4)c23)c1 was read as TDP1 cell noCPT 26µM*, KB-3-1 tox inactive, TDP1 cell CPT 21µM* and KB-V1 cytotox inactive.
`NC(=O)CC(NC(=O)Cc1cccc2ccccc12)c1ccc(NCCc2ccccc2F)c([N+](=O)[O-])c1` (stereo not drawn) gave TDP1 cell noCPT inconclusive, KB-3-1 tox inactive, HT1080NT lethal 15%, HT1080 IDH1KD tx 6%, TDP1 cell CPT 21µM* and KB-V1 cytotox inactive.
`CCOC(=O)Cc1csc(NC(=O)COc2cc(C)cc(C)c2)n1` gave TDP1 cell noCPT inconclusive, KB-3-1 tox inactive, HT1080NT lethal -7%, HT1080 IDH1KD tx 1%, TDP1 cell CPT -11% and KB-V1 cytotox inactive.
Screening CCOC(=O)c1cc(C#N)c(SC)nc1C returned TDP1 cell noCPT 10%, KB-3-1 tox inactive, HT1080NT lethal 2%, HT1080 IDH1KD tx 6%, TDP1 cell CPT 11% and KB-V1 cytotox inactive.

Source: PubChem (National Center for Advancing Translational Sciences (NCATS))
